The record followed here is article PMC4336329 (PLoS ONE, 2015).

SMILES strings stand for the structures. Out of some 310,000 compounds screened, about 14,000 (4.5%) showed an effect of 50% or more. Effects have a minus sign here. The list comes from a sample in which strong results are over-represented; it also holds similar structures and randomly drawn compounds.
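Further: peak tail current of the secondary pulse compared with the same well before compound.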

This assay deals with human ether-à-go-go-related gene (hERG) potassium channel (human, UniProt Q12809). Nature of the assay: primary screen, population patch clamp on CHO cells stably expressing hERG; higher = less effect of the substance.
Chain of human ether-à-go-go-related gene (hERG) potassium channel (Q12809 whole entry, looked up): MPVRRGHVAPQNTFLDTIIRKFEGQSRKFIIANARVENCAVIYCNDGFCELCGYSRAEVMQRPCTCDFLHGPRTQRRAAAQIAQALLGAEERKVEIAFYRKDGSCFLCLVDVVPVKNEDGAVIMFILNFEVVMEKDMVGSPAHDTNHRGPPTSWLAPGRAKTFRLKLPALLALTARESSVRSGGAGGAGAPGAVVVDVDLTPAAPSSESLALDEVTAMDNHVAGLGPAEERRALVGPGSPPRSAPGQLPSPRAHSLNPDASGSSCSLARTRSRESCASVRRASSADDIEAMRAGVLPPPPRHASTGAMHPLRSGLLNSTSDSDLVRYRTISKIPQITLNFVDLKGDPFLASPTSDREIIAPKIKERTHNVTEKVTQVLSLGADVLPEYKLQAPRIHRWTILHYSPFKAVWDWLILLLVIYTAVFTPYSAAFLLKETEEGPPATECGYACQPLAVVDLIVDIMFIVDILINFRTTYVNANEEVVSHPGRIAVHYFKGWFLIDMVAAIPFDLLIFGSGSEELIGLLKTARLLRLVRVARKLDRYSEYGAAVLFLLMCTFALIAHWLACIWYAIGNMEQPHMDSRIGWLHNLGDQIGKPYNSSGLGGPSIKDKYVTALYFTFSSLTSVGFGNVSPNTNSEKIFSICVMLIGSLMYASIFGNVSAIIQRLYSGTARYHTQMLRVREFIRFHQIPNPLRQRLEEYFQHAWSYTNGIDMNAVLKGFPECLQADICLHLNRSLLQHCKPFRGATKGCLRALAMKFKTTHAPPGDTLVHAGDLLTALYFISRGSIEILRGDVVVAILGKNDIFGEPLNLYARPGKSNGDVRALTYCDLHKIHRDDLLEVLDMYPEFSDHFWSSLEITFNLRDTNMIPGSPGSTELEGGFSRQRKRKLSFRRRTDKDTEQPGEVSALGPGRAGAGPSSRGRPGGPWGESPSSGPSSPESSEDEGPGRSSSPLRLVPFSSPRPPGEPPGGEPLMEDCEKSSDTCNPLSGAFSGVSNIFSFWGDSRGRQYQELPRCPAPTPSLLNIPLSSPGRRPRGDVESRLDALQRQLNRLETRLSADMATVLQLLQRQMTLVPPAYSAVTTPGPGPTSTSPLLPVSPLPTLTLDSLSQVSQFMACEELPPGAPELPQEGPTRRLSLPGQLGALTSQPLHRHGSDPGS
For `COc1ccc(C(=O)NCc2ccc(-c3nc4ccccc4s3)cc2)cc1`, the “hERG current change (%, negative = inhibition) at 10uM” value came to 10.1%.

For `COC(=O)c1c(NC(=O)C(C)C)sc2c1CCN(Cc1ccccc1)C2.Cl`, the “hERG current change (%, negative = inhibition) at 10uM” value was -38.4%.

For `Cc1cccc(-n2c3nc(=O)[nH]c(=O)c-3cc3cc([N+](=O)[O-])ccc32)c1`, the “hERG current change (%, negative = inhibition) at 10uM” value is on record as -35.1%.

For the compound `Cc1ccc2c(c1)NCCO2`, the “hERG current change (%, negative = inhibition) at 10uM” value was 4.46%.

As for `O=C(Nc1ccc2c(c1)CCC2)Nc1ccccc1F`, the “hERG current change (%, negative = inhibition) at 10uM” value is -61.6%.

Regarding `COc1ccc(Nc2nccc(-c3ccc(C#N)cc3)n2)cc1`, the “hERG current change (%, negative = inhibition) at 10uM” value is 1.36%.

With `COc1ccc(C)cc1S(=O)(=O)NCC(c1ccc2c(c1)OCO2)N1CCOCC1` (stereo not shown), the “hERG current change (%, negative = inhibition) at 10uM” value amounted to -13.6%.

Consider `N#Cc1ccc(-n2c(-c3ccccc3)nnc2-c2ccccc2)cc1C#N`, for which the “hERG current change (%, negative = inhibition) at 10uM” value is recorded as -15.5%.

For the compound `CCN(CC(=O)Nc1ccc2c(c1)OCCO2)Cc1nc2cc(Cl)ccc2c(=O)[nH]1`, the “hERG current change (%, negative = inhibition) at 10uM” value is recorded as -29%.

In the case of `COCCNC(=O)CN1C(=O)COc2ccc(Cl)cc21`, the “hERG current change (%, negative = inhibition) at 10uM” value is 21.8%.

For the compound `CCCc1ccc(OCC(O)CN2CCN(c3ccccn3)CC2)cc1.Cl` (stereo not shown), the “hERG current change (%, negative = inhibition) at 10uM” value is -63.6%.

As to `Cc1c2cnn(CC(=O)N3CCC4(CC3)OCCO4)c(=O)c2c(C)n1Cc1ccccc1`, the “hERG current change (%, negative = inhibition) at 10uM” value is -0.415%.

Turning to `COc1ccc(CNCc2cc3c(C(C)(C)C)nn(-c4ccccc4)c3[nH]c2=O)cc1`, the “hERG current change (%, negative = inhibition) at 10uM” value is recorded as -24%.

As to `CC(C)(C)OC(=O)N1CC(O)CC1C(=O)OCC(=O)c1ccccc1` (stereo not shown), the “hERG current change (%, negative = inhibition) at 10uM” value was 5.86%.

As to `c1ccc2c(NCCCN3CCOCC3)c3ccccc3nc2c1`, the “hERG current change (%, negative = inhibition) at 10uM” value is -66.6%.

With `Cc1cc(/C=N/NC(=O)c2nn(C)cc2Cl)c(C)n1-c1cccc(Br)c1`, the “hERG current change (%, negative = inhibition) at 10uM” value turned out to be 8.09%.

For the compound `COC(=O)c1sc2nc(N)c(C#N)cc2c1N`, the “hERG current change (%, negative = inhibition) at 10uM” value is 31.1%.

For `CCc1ccccc1NC(=O)CSc1n[nH]c(C)c1[N+](=O)[O-]`, the “hERG current change (%, negative = inhibition) at 10uM” value is recorded as -8.12%.

On to `COc1ccc(C(=O)N2CCCC2(C#N)c2ccccc2)cc1[N+](=O)[O-]` (stereo not shown), for which the “hERG current change (%, negative = inhibition) at 10uM” value is -41%.

As for `C=CCN(c1ccccc1)S(=O)(=O)c1cccc(C(=O)NCC(c2ccccc2OC)N2CCCC2)c1` (stereo not shown), the “hERG current change (%, negative = inhibition) at 10uM” value was -70.5%.

Take `COc1cc(/C=N/O)ccc1Oc1ccc([N+](=O)[O-])cc1[N+](=O)[O-]`: the “hERG current change (%, negative = inhibition) at 10uM” value is reported as -45.9%.

As for `Brc1ccc(Nc2c3c(nc4ncnn24)CCC3)cc1`, the “hERG current change (%, negative = inhibition) at 10uM” value turned out to be -21.4%.

`Cc1ccc(/C=N/NC(=O)CN2CCN(Cc3ccccc3Cl)CC2)o1`: the “hERG current change (%, negative = inhibition) at 10uM” value was -23.5%.

In the case of `CCOc1ccc(NC(=O)c2ccc(-n3cccn3)nc2)cc1`, the “hERG current change (%, negative = inhibition) at 10uM” value is reported as 18.7%.

Regarding `CN(CCc1nc2ccccc2[nH]1)Cc1nc(CC2CC2)no1`, the “hERG current change (%, negative = inhibition) at 10uM” value stood at -13.7%.

On to `CC1CCCCN1S(=O)(=O)c1ccc(S(=O)(=O)N2CCCC2)cc1` (stereo not shown), for which the “hERG current change (%, negative = inhibition) at 10uM” value worked out at 5.9%.

`CN1CCN(c2nc(-c3cccc([N+](=O)[O-])c3)nc3ccccc23)CC1`: the “hERG current change (%, negative = inhibition) at 10uM” value is -48.4%.

In the case of `COCCCNC(=O)Cn1nnc(-c2ccc(NC(=O)c3ccccc3F)cc2)n1`, the “hERG current change (%, negative = inhibition) at 10uM” value was -2.44%.

For `CCOC(=O)N1CCN(CCC(=O)c2ccc(OC)cc2)CC1.Cl`, the “hERG current change (%, negative = inhibition) at 10uM” value is given as -18.2%.

On to `O=C(CCn1cccn1)Nc1ccc(-c2ccno2)cc1`, for which the “hERG current change (%, negative = inhibition) at 10uM” value is recorded as 14.4%.

For `CCCNC(=O)C(Cc1cccc(C#N)c1)NC(=O)c1ccc(C#N)cc1` (stereo not shown), the “hERG current change (%, negative = inhibition) at 10uM” value was -55.9%.

In the case of `Cc1cccc(NC(=O)c2sc(NC(=O)c3ccco3)c(C#N)c2C)c1C`, the “hERG current change (%, negative = inhibition) at 10uM” value was 5.79%.

In the case of `CCN(CC)CCN1C(=O)C(=O)/C(=C(/O)c2c(C)[nH]c(C(=O)OC)c2C)C1c1ccccc1OC` (stereo not shown), the “hERG current change (%, negative = inhibition) at 10uM” value was 20.8%.

In the case of `CCOC(=O)COc1coc(CN2CCN(c3ccc(F)cc3)CC2)cc1=O`, the “hERG current change (%, negative = inhibition) at 10uM” value was -19.4%.

As for `COc1ccc(S(=O)(=O)N2CCC(N3CCN(c4ccccc4OC)CC3)CC2)cc1`, the “hERG current change (%, negative = inhibition) at 10uM” value was -66.5%.

Take `COc1ccc(NC(=O)CN(C)C(=O)c2ccc3[nH]c4c(c3c2)CC(C)CC4)cc1` (stereo not shown): the “hERG current change (%, negative = inhibition) at 10uM” value is recorded as 7.28%.

As for `CCN(CC)CCC(c1ccc(N(C)C)cc1)c1c(OC)cc(OC)c2c(-c3ccccc3)cc(=O)oc12` (stereo not shown), the “hERG current change (%, negative = inhibition) at 10uM” value is -24.5%.

For `COc1ccccc1N1CCN(Cc2ccccc2)CC1.O=C(O)C(=O)O`, the “hERG current change (%, negative = inhibition) at 10uM” value was -7.21%.

On to `O=C(c1ccccc1)c1ccc(N=Nc2c(O)[nH]c(=O)[nH]c2=O)cc1`, for which the “hERG current change (%, negative = inhibition) at 10uM” value was 1.15%.

As for `O=C(CN1CCCC1)NC(c1ccccc1)c1ccccc1.O=C(O)C(=O)O`, the “hERG current change (%, negative = inhibition) at 10uM” value is recorded as -34.7%.

As for `COc1cccc(CC2(CO)CCCN(Cc3ccccc3Cl)C2)c1` (stereo not shown), the “hERG current change (%, negative = inhibition) at 10uM” value was -31.2%.

`CC(=O)c1cccc(NC(=O)CCn2c(=S)oc3ccccc32)c1`: the “hERG current change (%, negative = inhibition) at 10uM” value was 9.8%.

Consider `Cc1nc2sc(C(c3ccc(Cl)cc3)N3CCN(C(=O)c4ccco4)CC3)c(O)n2n1` (stereo not shown), for which the “hERG current change (%, negative = inhibition) at 10uM” value was -60.1%.

As to `O=[N+]([O-])c1ccc(-c2cnc(NO)nc2)cc1`, the “hERG current change (%, negative = inhibition) at 10uM” value stood at -28%.

On to `Cc1sc2nc(CN3CCOCC3)nc(NCCc3ccccc3)c2c1C`, for which the “hERG current change (%, negative = inhibition) at 10uM” value is listed as -30%.

Take `COc1cccc(OCC(O)CN2CCN(C)CC2)c1.O=C(O)C(=O)O` (stereo not shown): the “hERG current change (%, negative = inhibition) at 10uM” value is given as 16.2%.

Turning to `COc1ccc(N(C)S(=O)(=O)c2cccc(C(=O)NC3CCCC3)c2)cc1`, the “hERG current change (%, negative = inhibition) at 10uM” value stood at -9.64%.

For `COc1ccc(C(=O)C2CCCN(Cc3ccc(C#CCCO)cc3)C2)cc1F` (stereo not shown), the “hERG current change (%, negative = inhibition) at 10uM” value was found to be -45.3%.

For `O=c1cc(/N=C/c2coc3c(ccc4ccccc43)c2=O)[nH]c(=S)[nH]1`, the “hERG current change (%, negative = inhibition) at 10uM” value amounted to 11%.

As to `CN(Cc1nc(-c2cccc(Cl)c2)no1)C1CCOCC1`, the “hERG current change (%, negative = inhibition) at 10uM” value worked out at -22.7%.

Regarding `Cc1onc(-c2c(F)cccc2Cl)c1C(=O)N1CCc2ccccc2C1`, the “hERG current change (%, negative = inhibition) at 10uM” value is reported as -15.7%.

With `COc1ccc([N+](=O)[O-])cc1NCc1cccc([N+](=O)[O-])c1`, the “hERG current change (%, negative = inhibition) at 10uM” value is -62.6%.

Regarding `Cc1[nH]c(C)c(S(=O)(=O)Nc2ccccc2Cl)c1C(=O)N1CCCC1`, the “hERG current change (%, negative = inhibition) at 10uM” value is on record as 15.7%.

As for `C[C@]12CC[C@@H]3c4ccc(O)cc4C(=O)C[C@H]3[C@@H]1CC[C@@H]2O`, the “hERG current change (%, negative = inhibition) at 10uM” value is -52.7%.

Take `CC(=O)n1cc(/C=N/NC(N)=S)c2ccccc21`: the “hERG current change (%, negative = inhibition) at 10uM” value amounted to -18.4%.

On to `CCN(CC)S(=O)(=O)c1cc(NC(=O)CCNC(=O)c2ccccc2Cl)ccc1C`, for which the “hERG current change (%, negative = inhibition) at 10uM” value is given as -11.5%.

Regarding `C/C(=N/NC(=O)CN1CCN(Cc2ccccc2)CC1)c1ccc([N+](=O)[O-])cc1`, the “hERG current change (%, negative = inhibition) at 10uM” value was -76.5%.

Regarding `Cc1ccc2sc(N(CCCN(C)C)C(=O)c3ccc(S(=O)(=O)N4CCCCCC4)cc3)nc2c1C.Cl`, the “hERG current change (%, negative = inhibition) at 10uM” value came out at -23.4%.

On to `COc1ccc(-c2nn(-c3ccccc3)cc2CNCc2cccnc2)c(F)c1`, for which the “hERG current change (%, negative = inhibition) at 10uM” value is listed as -28.1%.

In the case of `CCCCN(C)C(=O)C1CCN(C/C(C)=C/c2ccccc2)CC1.O=C(O)C(=O)O`, the “hERG current change (%, negative = inhibition) at 10uM” value is listed as -73.4%.

On to `Cn1c(=O)n(Cc2ccco2)c(=N)c2c3c(sc21)CCCC3`, for which the “hERG current change (%, negative = inhibition) at 10uM” value is given as -31.4%.

For `COc1ccc(-n2cc(CNC3CCN(C)CC3)c(-c3cccc(F)c3)n2)cc1`, the “hERG current change (%, negative = inhibition) at 10uM” value was -77.5%.

Take `O=C(CN1CCOCC1)NCCc1ccccc1`: the “hERG current change (%, negative = inhibition) at 10uM” value is on record as 16.4%.

As for `NC(=O)c1nn(-c2ccccc2)nc1N`, the “hERG current change (%, negative = inhibition) at 10uM” value is recorded as 0.947%.
